In the supplement of paper PMC12669032:
Values joined by “and” are separate entries in the source; they are usually repeats but may differ in a detail not shown here. Identical values can stand only once. Unmarked numbers belong to inactive results.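 The calls were made as follows: active = AUC reduced over 20% with Padj below 0.05 in at least 2 of 3 replicates; inactive = otherwise.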

What was measured:
Roseburia intestinalis = test: growth AUC relative to DMSO control (median of replicates) (fraction); higher = more growth (less inhibition), active = hit call of the paper; conditions: 20 µM; 24 h
Method in brief: (§1)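 Gut bacterial monocultures were grown anaerobically at 37 °C in mGAM from a starting OD600 of 0.05 with 20 µM compound (1% DMSO), in round-bottom 96-well plates under pierced gas-permeable seals, and OD600 was read hourly for 24 h. With the minimum OD set to 0, area under the growth curve was normalised to the plate median of solvent-only wells, or to row and column medians on the industrial chemical plate. Each value is the median of three biological replicates grown on separate days.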

Streptococcus salivarius = test: as above; conditions: 20 µM; 24 h
Method in brief: as §1

Structure (SMILES) | growth AUC (Roseburia intestinalis) | growth AUC (Streptococcus salivarius)
COC(=O)Nc1cccc(OC(=O)Nc2cccc(C)c2)c1 | 0.936 | 0.996
CCC(C)c1cc([N+](=O)[O-])cc([N+](=O)[O-])c1OC(=O)C=C(C)C (stereo not given) | 0.948 | 0.872
O=[N+]([O-])c1ccccc1 | 0.963 | 1.01
CO/N=C(/C(=O)OC)c1ccccc1CO/N=C(\C)c1cccc(C(F)(F)F)c1 | 1.06 | 0.998
CS(=O)(=O)c1ccc(C(=O)C2C(=O)CCCC2=O)c(Cl)c1COCC(F)(F)F | 0.964 | 0.974
CSc1nnc(C(C)(C)C)c(=O)n1N | 1.06 | 1.01
CNC(=O)O/N=C(\C)C(C)S(C)(=O)=O (stereo not given) | 0.95 | 0.972
CCOc1ccccc1OS(=O)(=O)NC(=O)Nc1nc(OC)cc(OC)n1 | 0.92 | 0.966
C=C/C=C/CC1=C(C)C(OC(=O)[C@@H]2C(/C=C(\C)C(=O)OC)C2(C)C)CC1=O.C=C/C=C/CC1=C(C)[C@@H](OC(=O)[C@@H]2C(C=C(C)C)C2(C)C)CC1=O (stereo not given in full) | 1.02 | 0.947
O=S1OC[C@@H]2[C@H](CO1)[C@]1(Cl)C(Cl)=C(Cl)[C@@]2(Cl)C1(Cl)Cl (stereo not given in full) | 0.954 and 0.949 | 0.954 and 0.864
COCC(=O)N(c1c(C)cccc1C)C(C)C(=O)OC (stereo not given) | 1.01 | 0.986
CCCN(CCC)N=O | 0.988 | 0.967
OCC(O)CCl (stereo not given) | 1.02 | 1
CCN(CC)N=O | 1 | 0.964
Cc1ccc(N(SC(F)(Cl)Cl)S(=O)(=O)N(C)C)cc1 | 1.01 | 1.01
Oc1cc(Cl)c(Cl)cc1Cl | 0.906 | 0.95
CC(C)OC(=O)C(O)(c1ccc(Br)cc1)c1ccc(Br)cc1 | 1 | 0.962
O=C1OCC2C1C1(Cl)C(Cl)=C(Cl)C2(Cl)C1(Cl)Cl (stereo not given) | 0.975 | 0.986
CN(C)S(=O)(=O)N(SC(F)(Cl)Cl)c1ccccc1 | 0.993 | 0.998
Cc1cnc2c(C(=O)O)c(Cl)ccc2c1 | 0.937 | 0.969
CN1COCN(Cc2cnc(Cl)s2)/C1=N/[N+](=O)[O-] | 0.952 | 1.02
CCOP(=S)(OCC)SCn1c(=O)oc2cc(Cl)ccc21 | 0.932 | 0.98
C[C@@H](Oc1ccc(Oc2ncc(C(F)(F)F)cc2Cl)cc1)C(=O)O | 0.981 | 0.999
CS(=O)(=O)NC(=O)c1cc(Oc2ccc(C(F)(F)F)cc2Cl)ccc1[N+](=O)[O-] | 0.966 | 0.917
CP(=O)(O)CC(=O)O | 1.09 | 0.998
